Data from PubChem BioAssay (NCATS).
Results filed as inconclusive are left out. A call without a number means that no potency is given here. The source made the active and inactive calls. Calls follow the shape of the full dose curve.

target: Atrial natriuretic peptide receptor 2 (Homo sapiens) (UniProt P20594); assay: Natriuretic polypeptide receptor (hNpr2) antagonism - Pilot subtype selectivity assay (AID 1347050); conditions: NPR2-expressing cells, cGMP antagonist-mode read-out; series mostly up to 38.3 µM
Sequence (P20594 whole entry, looked up): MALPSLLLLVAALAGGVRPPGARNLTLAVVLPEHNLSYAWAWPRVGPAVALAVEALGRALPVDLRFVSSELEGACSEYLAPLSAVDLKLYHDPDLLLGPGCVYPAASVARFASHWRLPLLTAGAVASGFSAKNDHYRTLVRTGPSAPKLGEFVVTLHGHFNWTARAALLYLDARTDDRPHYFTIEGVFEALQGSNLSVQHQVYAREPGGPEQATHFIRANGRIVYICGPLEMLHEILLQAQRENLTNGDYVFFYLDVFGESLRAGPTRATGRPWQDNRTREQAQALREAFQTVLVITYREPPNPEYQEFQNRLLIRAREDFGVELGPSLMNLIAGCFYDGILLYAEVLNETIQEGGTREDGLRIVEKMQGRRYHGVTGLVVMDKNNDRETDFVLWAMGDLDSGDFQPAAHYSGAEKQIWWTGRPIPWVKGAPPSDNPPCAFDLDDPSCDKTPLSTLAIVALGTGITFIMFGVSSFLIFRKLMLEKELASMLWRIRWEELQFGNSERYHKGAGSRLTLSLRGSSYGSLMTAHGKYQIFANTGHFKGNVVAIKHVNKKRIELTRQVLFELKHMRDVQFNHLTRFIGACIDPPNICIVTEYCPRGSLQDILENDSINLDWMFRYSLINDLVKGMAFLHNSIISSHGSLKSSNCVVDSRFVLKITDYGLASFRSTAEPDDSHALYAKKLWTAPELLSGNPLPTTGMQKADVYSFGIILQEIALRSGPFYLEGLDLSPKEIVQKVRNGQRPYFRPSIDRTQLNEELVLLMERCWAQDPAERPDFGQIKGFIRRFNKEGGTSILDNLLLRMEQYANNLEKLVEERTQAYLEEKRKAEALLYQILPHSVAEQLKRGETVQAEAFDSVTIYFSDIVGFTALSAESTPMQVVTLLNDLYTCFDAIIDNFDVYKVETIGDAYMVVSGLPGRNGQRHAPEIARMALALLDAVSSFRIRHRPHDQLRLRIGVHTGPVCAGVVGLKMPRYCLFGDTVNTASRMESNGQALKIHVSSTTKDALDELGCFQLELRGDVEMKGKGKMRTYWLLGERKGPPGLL
In short: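 Luminescence from a genetically encoded cGMP luciferase biosensor in hNpr2-expressing HEK293 cells is read before and 20 min after adding 1 nM hNppC. Test compounds, in interplate 1:5 titrations, are added 30-50 min ahead of the agonist.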

Row | SMILES | Potency
1 | O=C(O)C1=CCCNC1 | inactive
2 | CC(C)C[C@H](NC(=O)[C@H](O)[C@H](N)Cc1ccccc1)C(=O)O | inactive
3 | Cc1nc2n(c(=O)c1CCN1CCC(c3noc4cc(F)ccc34)CC1)CCCC2O (stereo not drawn) | inactive
4 | CC1CNCCN1S(=O)(=O)c1cccc2cnccc12 (stereo not drawn) | inactive
5 | O=C(O)C1CCNCC1 | inactive
6 | NCCCCN | inactive
7 | NC1(C(=O)O)CC1 | inactive
8 | CN1CC(O)C(O)C(O)C1CO (stereo not drawn) | inactive
9 | CCCCCCCCCC(=O)NC(CN1CCOCC1)[C@H](O)c1ccccc1 (stereo partly drawn) | inactive
10 | CCCCCCN(CCCCCC)C(=O)Cc1c(-c2ccc(F)cc2)[nH]c2ccccc12 | inactive
11 | O=c1[nH]c2cc(Cl)ccc2c(O)c1-c1ccc(Oc2ccccc2)cc1 | inactive
12 | Cc1cccc(C(=O)NCN2CCN(c3ccccc3C#N)CC2)c1 | inactive
13 | O=c1[nH]c2ccccc2c2ccccc12 | inactive
14 | Cc1cc(Cn2cnc3c2C[C@@H](C(=O)O)N(C(=O)C(c2ccccc2)c2ccccc2)C3)ccc1N | inactive
15 | NCCCNCCCCNCCCN | inactive
16 | CC(C)[C@@H]1CC[C@@H](C)C[C@@H]1P(=O)(c1ccccc1)c1ccccc1 | inactive
17 | CCN(CC)CCOC(=O)c1cc(Cl)c(N)cc1OC | inactive
18 | [N-]=[N+]=Nc1ccc(C(=O)CSC[C@H](NC(=O)CC[C@H](N)C(=O)O)C(=O)NCC(=O)O)cc1 | inactive
19 | Cc1ccccc1/C=C/C1=NCCN1 | inactive

Row | SMILES | Potency
20 | NC(N)=NC(N)=Nc1ccccc1 | inactive
21 | Cn1c(=O)c2c(nc(/C=C/c3cccc(Cl)c3)n2C)n(C)c1=O | inactive
22 | Nc1ncnc2c1nc(Sc1ccc(Cl)cc1)n2[C@H]1OC2COP(=O)(O)O[C@@H]2C1O (stereo partly drawn) | inactive
23 | N[C@@H](Cc1ccc(O)c(I)c1)C(=O)O | inactive
24 | CC(=O)NNC(=O)N1Cc2ccccc2Oc2ccc(Cl)cc21 | inactive
25 | NCC(O)c1ccc(O)c(O)c1 (stereo not drawn) | inactive
26 | c1ccc(C2CN3CCSC3=N2)cc1 (stereo not drawn) | inactive
27 | Cc1cc2c(cc1Cl)N(C(=O)Nc1ccnc3ccccc13)CC2 | inactive
28 | NCCNS(=O)(=O)c1cccc2c(Cl)cccc12 | inactive
29 | NC(N)=N[C@@H](CCC(=O)O)C(=O)O | inactive
30 | O=C(OCCN1CCOCC1)C1(c2ccccc2)CCCCC1 | inactive
31 | CN(C)CCCc1cc(C(=O)Nc2ccc(-c3ccncc3)cc2)ccc1O | inactive
32 | CC(=O)[C@H]1CCC2C3CC=C4C[C@@H](OS(=O)(=O)O)CC[C@]4(C)C3CC[C@@]21C (stereo partly drawn) | inactive
33 | N[C@H](C(=O)O)[C@H]1C[C@@H]1C(=O)O | inactive
34 | Nc1ncnc2c1ncn2C1CCCO1 (stereo not drawn) | inactive
35 | CNCCNS(=O)(=O)c1cccc2cnccc12 | inactive
36 | CSC(N)=NCCC[C@H](N)C(=O)O | inactive
37 | CC(C)NC[C@H](O)COc1ccc(CC(N)=O)cc1 | inactive
38 | CSc1nc(N)c2ncn([C@@H]3O[C@H](COP(=O)(O)OP(=O)(O)O)C(O)[C@H]3O)c2n1 (stereo partly drawn) | inactive
